In the library only some 12% were active in any assay of this set; here they are far more common.
JMJD2A Tudor = inhibitors of human JMJD2A Tudor domain. O75164. AlphaScreen JMJD2A-Tudor / H3K4me3 peptide binding. Potency, µM (highest dose often 114 µM), inactives show at the highest dose activity change, negative = inhibition, hits mostly inhibitors. 4.4% of 390,000 active; further: on the % scale 0 is the no-effect control and ±100 the full control effect; nearly all actives have a fitted effect of over 50% in size
L3MBTL1 inh = blocks human L3MBTL1 | Potency, µM (titrated, usually from 57.1 µM), without a hit: at the highest dose activity, negative = inhibition, usual class: inhibitors | AID 485360 | 0.66% of 230,000 active | Q9Y468 | AlphaScreen L3MBTL1–H3K9me1 peptide binding; further: on the % scale 0 is the no-effect control and ±100 the full control effect; nearly all actives have a fitted effect of over 60% in size
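AlphaScreen assay: L3MBTL1 (50 nM final) was preincubated 30 min at room temperature with biotinylated H3(1-15)K9me1 peptide (75 nM final), then 30 min with library compounds; streptavidin donor and nickel chelate acceptor beads (10 ug/mL final) added, 30 min dark.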
BAZ2B inh = blocks human BAZ2B; AlphaScreen BAZ2B-H3K14Ac peptide displacement; Potency, µM (top dose mostly 114 µM), for inactives: at the top dose activity change, negative = inhibition, hits mostly inhibitors; 4.4% of 360,000 active; AID 504333; further: on the % scale 0 is the no-effect control and ±100 the full control effect; nearly all actives have a fitted effect of over 60% in size
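Inhibition is scored as reduced AlphaScreen emission. The BAZ2B/b-H3(5-23)K14Ac complex (50 nM each) in PBS pH 7.4, 0.01% Tween-20 meets compound (up to 110 uM) for 30 min at RT before bead addition.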
G9a block = inhibitors of human histone lysine methyltransferase G9a | Q96KQ7 | G9a H3K9 monomethylation, AlphaScreen, 2 h | Potency, µM (top dose mostly 102 µM), for the others: top-dose activity, negative = inhibition, actives largely listed as inhibitors | 8.8% of 350,000 active | AID 504332; further: on the % scale 0 is the no-effect control and ±100 the full control effect; nearly all actives have a fitted effect of over 75% in size
Target sequence (Q96KQ7 913-1193 limits assumed): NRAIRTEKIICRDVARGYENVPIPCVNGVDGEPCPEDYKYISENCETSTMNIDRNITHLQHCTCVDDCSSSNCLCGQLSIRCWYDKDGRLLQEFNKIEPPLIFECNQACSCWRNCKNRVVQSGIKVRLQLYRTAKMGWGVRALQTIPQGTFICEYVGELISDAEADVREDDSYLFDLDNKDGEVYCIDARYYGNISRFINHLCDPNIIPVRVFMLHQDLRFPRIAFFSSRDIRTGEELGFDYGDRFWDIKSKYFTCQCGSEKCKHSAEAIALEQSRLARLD
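Using a bead-based AlphaScreen, monomethylated H3K9 product from 2 h room-temperature reactions (G9a 20 nM, peptide 500 nM, SAM 20 uM) was detected with 0.5 ug/mL rabbit anti-H3K9me1 antibody.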
Sfp PPTase inh = Sfp phosphopantetheinyl transferase inhibition; Q9F4F7; Biochemical Sfp PPTase activity, qHTS; Potency, µM, without a hit: largest response in the series, negative = inhibition, hits mostly inhibitors; 3.5% of 310,000 active; AID 1490;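 further: the enzyme is Sfp with the accession as filed and its product quenches rhodamine fluorescence; 0% = enzyme reaction without inhibitor and -100% = no enzyme wells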
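With Hepes-Na pH 7.6 buffer containing 10 mM MgCl2, Sfp (15 nM) modified BHQ-2-YbbR (12.5 uM) using rhodamine-CoA (5 uM). Two reads 30 minutes apart at 525/598 nm yielded each well's rate.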
HP1b binding inh = inhibitors of HP1-beta chromodomain binding to methylated histone tails; P83916; AlphaScreen HP1-beta / biotin-H3K9me3 peptide binding; Potency, µM (doses to about 114 µM), for the others: at the highest dose activity change, negative = inhibition, hits mostly inhibitors; 0.56% of 390,000 active; AID 540317; further: nearly all actives have a fitted effect of over 70% in size
Target sequence (P83916 whole entry, looked up): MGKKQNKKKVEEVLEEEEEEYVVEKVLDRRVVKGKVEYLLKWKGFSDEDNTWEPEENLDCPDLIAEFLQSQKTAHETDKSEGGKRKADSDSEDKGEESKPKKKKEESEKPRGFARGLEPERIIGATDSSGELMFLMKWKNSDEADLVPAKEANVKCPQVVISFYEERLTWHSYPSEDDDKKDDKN
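Compound inhibition of the preformed complex between 50 nM HP1-beta and 50 nM biotinylated H3K9me3 peptide was read by AlphaScreen. Buffer was PBS pH 7.4 with 0.01% Tween-20. Incubations ran 30 min at room temperature, with 10 ug/mL donor/acceptor beads.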
Active calls of the source: *; [ ] = another dose, or the depositor's remark. The call rests on the fitted dose curve; in most records, active means well fitted curve in the direction sought with a large enough effect; inconclusive means small, poorly fitted or top-dose-only effect, or another doubt; inactive means no such curve, though single readings can be large; an effect the other way counts as inactive or inconclusive. Potency means the concentration at half of the fitted maximal effect.

`CCOc1ccc(CCNC(=O)Cn2nnc(-c3ccc(C(F)(F)F)cc3)n2)cc1OCC` gave JMJD2A Tudor -7%, BAZ2B inh inconclusive, G9a block 3%[59 µM] and HP1b binding inh 32%.
For CCN(CC(=O)Nc1ccc(OC)cc1)C(=O)Cc1cccs1 the results were JMJD2A Tudor inconclusive, L3MBTL1 inh inconclusive, BAZ2B inh 50µM*, G9a block 6%[0.501 µM] and HP1b binding inh -22%.
For CCn1cc2nc(SCc3cc(C)ccc3C)n(Cc3ccc(Cl)cc3)c(=O)c2n1 the results were JMJD2A Tudor -4%, BAZ2B inh -2%, G9a block 3%[59 µM] and HP1b binding inh 19%.
For CCOC(=O)Cn1c(C2CC(=O)N(c3ccc(C)cc3)C2)nc2ccccc21 (centres undefined) the results were JMJD2A Tudor -22%, BAZ2B inh inconclusive, G9a block inconclusive and HP1b binding inh 4%.
For Cc1nc2cc(-c3cccs3)nn2c(NCC(C)(C)CN(C)C)c1C the results were JMJD2A Tudor -12%, L3MBTL1 inh -8%, BAZ2B inh -23%, G9a block 50µM*, Sfp PPTase inh -3% and HP1b binding inh 36%.
`COc1ccc(NC(=O)c2c(NCc3cccs3)sc3c2CCCCC3)cc1` gave JMJD2A Tudor 50µM*, BAZ2B inh 40µM*, G9a block 7.9µM* and HP1b binding inh -5%.
O=[N+]([O-])c1ccc(N2CCCCC2)s1 was read as JMJD2A Tudor -25%, BAZ2B inh -31%, G9a block 22µM*, Sfp PPTase inh 50µM* and HP1b binding inh inconclusive.
Screening NC(=O)c1c(NC(=O)c2cnccn2)sc2c1CCCC2 returned JMJD2A Tudor -8%[11.4 µM], L3MBTL1 inh 2%, BAZ2B inh -23%, G9a block 8.9µM*, Sfp PPTase inh 40µM* and HP1b binding inh 25%.
Screening Cc1cc(C)c(NC(=O)c2cc(S(=O)(=O)N3CCCC3)cn2C)c(C)c1 returned JMJD2A Tudor -1%, BAZ2B inh 8%, G9a block 2%[59 µM] and HP1b binding inh 40%.
`CCN(CC)c1ccc(/C=N/N=C(c2ccccc2)c2ccccc2)c(O)c1` gave JMJD2A Tudor inconclusive, L3MBTL1 inh -17%, BAZ2B inh inconclusive, G9a block inconclusive, Sfp PPTase inh -8% and HP1b binding inh -19%.
`CCCCCCNc1nc(-c2ccc(OC)cc2)c(CCC(=O)O)s1` gave JMJD2A Tudor -16%, L3MBTL1 inh -11%, BAZ2B inh inconclusive, G9a block 45µM*, Sfp PPTase inh -11% and HP1b binding inh -2%.
`COc1ccc(OC)c2sc(NC(=O)C(C)C)nc12` gave JMJD2A Tudor -14%, L3MBTL1 inh -10%, BAZ2B inh -9%, G9a block -42%[59 µM], Sfp PPTase inh -20% and HP1b binding inh 14%.
`CC(=O)[C@@H]1[C@@H]2C(=O)N(Cc3ccccc3)C(=O)[C@@H]2C2c3ccccc3C=CN21` (some centres undefined) gave JMJD2A Tudor inconclusive, L3MBTL1 inh -1%, BAZ2B inh -30%, G9a block 2.8µM*, Sfp PPTase inh -13% and HP1b binding inh -2%.
`CC(=O)N1N=C(c2cccc([N+](=O)[O-])c2)OC1c1ccc(Cl)cc1Cl` (centres undefined) gave JMJD2A Tudor inconclusive, L3MBTL1 inh -27%, BAZ2B inh inconclusive, G9a block -24%, Sfp PPTase inh -7% and HP1b binding inh -19%.
Screening COC(=O)N/N=C(\C)c1ccco1 returned JMJD2A Tudor 2%[11.4 µM], L3MBTL1 inh -12%, BAZ2B inh -35%, G9a block -4%, Sfp PPTase inh 18% and HP1b binding inh 21%.
For COc1ccccc1-c1cc(NCc2ccccc2)ncn1 the results were G9a block 3%[0.501 µM] and Sfp PPTase inh -5%.
Screening Cc1cccc(C(C)(C)C)c1OCCOCCN1CCCC1 returned JMJD2A Tudor 2.2µM*, L3MBTL1 inh -2%, BAZ2B inh -28%, G9a block inconclusive, Sfp PPTase inh 1% and HP1b binding inh -49%.

Screening results deposited in PubChem by National Center for Advancing Translational Sciences (NCATS).
